The results in this text go back to ChEMBL document CHEMBL2218924, “A broad activity screen in support of a chemogenomic map for kinase signalling research and drug discovery” (Biochem J, 2013).

What is called residual activity is the signal under treatment as a percentage of the control signal.

In experiment [1] the target is Homeodomain-interacting protein kinase 3 (Homo sapiens) (UniProt Q9H422). Conditions: at 10 µM.
Experiment [2] addresses T1, Serine/threonine-protein kinase haspin (Homo sapiens) (UniProt Q8TF76).
T1 sequence (whole entry): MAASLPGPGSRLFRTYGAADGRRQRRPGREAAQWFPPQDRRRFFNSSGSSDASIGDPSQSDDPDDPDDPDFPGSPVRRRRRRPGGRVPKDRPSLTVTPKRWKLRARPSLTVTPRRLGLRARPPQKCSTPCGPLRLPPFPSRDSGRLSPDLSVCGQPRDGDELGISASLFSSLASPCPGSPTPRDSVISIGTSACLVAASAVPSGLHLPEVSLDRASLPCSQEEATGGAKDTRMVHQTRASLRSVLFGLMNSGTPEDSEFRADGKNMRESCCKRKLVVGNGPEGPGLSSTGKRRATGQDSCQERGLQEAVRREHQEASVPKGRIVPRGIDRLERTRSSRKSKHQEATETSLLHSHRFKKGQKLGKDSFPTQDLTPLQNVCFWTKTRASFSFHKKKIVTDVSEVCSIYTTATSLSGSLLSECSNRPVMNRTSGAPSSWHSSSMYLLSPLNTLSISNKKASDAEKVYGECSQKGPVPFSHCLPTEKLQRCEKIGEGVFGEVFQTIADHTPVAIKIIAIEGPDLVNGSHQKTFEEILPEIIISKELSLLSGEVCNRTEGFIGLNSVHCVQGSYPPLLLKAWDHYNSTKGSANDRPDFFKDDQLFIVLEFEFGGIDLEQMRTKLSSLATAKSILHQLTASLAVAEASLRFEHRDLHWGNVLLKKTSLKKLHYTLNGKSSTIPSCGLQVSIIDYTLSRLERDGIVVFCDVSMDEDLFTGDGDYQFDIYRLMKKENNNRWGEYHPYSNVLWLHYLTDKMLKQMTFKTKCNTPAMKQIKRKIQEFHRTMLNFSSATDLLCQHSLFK
Conditions: at 1 µM.

In experiment [3] the target is T1, Serine/threonine-protein kinase haspin (Homo sapiens). Conditions: at 10 µM.
In experiment [4] the target is Tyrosine-protein kinase HCK (Homo sapiens) (UniProt P08631). Conditions: at 1 µM.
Experiment [5] shares this target. Conditions: at 10 µM.
Experiment [6] shares this target. The conditions noted are these: at 1 µM. The source holds these as a separate data set.
For experiment [7] the target is unchanged. Conditions: at 10 µM. The source holds these as a separate data set.
Experiment [8] concerns the target Insulin-like growth factor 1 receptor (Homo sapiens) (UniProt P08069). The conditions noted are these: at 1 µM.
Experiment [9] shares this target. Conditions: at 10 µM.
Experiment [10] concerns the target T2, Protein kinase C zeta type (Homo sapiens) (UniProt Q05513).
T2 sequence (whole entry): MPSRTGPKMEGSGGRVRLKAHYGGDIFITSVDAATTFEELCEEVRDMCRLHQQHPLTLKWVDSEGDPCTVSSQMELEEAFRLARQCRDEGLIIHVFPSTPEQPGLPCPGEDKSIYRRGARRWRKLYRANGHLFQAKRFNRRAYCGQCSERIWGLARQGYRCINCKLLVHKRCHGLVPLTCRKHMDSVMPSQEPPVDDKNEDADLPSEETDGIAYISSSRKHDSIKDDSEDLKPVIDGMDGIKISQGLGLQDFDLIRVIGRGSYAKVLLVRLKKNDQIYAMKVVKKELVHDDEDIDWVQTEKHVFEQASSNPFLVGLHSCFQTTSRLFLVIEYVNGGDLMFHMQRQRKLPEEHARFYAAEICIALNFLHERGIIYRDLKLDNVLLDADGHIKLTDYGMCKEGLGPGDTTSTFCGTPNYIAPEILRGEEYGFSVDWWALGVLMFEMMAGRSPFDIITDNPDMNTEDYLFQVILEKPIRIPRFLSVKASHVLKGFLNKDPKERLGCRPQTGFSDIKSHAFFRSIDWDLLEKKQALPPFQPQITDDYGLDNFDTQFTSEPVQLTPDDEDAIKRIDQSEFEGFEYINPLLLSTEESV
Conditions: at 10 µM.

Chain of Homeodomain-interacting protein kinase 3 (Homo sapiens) (Q9H422 whole entry, looked up): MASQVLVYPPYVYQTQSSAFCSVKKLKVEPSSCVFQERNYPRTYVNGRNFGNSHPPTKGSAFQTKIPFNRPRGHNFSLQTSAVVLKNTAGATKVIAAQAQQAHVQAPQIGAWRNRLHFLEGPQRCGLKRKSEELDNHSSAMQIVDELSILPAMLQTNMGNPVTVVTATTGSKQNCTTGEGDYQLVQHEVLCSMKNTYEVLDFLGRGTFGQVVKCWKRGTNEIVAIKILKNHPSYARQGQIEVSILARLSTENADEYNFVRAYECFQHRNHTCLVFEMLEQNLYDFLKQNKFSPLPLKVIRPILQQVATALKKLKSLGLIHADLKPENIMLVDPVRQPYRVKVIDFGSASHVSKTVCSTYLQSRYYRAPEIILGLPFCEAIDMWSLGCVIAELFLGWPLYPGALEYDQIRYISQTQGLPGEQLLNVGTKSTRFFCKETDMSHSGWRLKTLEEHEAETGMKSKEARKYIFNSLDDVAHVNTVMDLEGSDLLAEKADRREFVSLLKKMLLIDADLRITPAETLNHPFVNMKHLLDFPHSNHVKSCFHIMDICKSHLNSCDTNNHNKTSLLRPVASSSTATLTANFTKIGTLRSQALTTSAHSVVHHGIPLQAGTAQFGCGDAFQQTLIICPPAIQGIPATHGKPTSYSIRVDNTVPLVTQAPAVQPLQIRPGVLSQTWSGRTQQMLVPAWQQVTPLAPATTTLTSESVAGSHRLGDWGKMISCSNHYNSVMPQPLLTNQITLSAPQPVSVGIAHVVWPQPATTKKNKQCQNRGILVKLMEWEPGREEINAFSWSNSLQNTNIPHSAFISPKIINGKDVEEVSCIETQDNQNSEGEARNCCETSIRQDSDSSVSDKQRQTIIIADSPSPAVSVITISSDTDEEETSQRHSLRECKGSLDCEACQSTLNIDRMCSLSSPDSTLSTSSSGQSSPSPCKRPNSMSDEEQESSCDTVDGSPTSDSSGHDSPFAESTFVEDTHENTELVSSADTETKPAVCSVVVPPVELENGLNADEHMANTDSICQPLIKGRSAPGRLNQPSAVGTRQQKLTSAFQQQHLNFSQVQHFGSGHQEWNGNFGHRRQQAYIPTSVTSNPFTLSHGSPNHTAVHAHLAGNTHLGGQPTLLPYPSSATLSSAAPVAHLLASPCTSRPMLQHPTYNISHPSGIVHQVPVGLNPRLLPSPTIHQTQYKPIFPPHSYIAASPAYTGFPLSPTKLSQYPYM
Chain of Tyrosine-protein kinase HCK (Homo sapiens) (P08631 2-526 limits assumed): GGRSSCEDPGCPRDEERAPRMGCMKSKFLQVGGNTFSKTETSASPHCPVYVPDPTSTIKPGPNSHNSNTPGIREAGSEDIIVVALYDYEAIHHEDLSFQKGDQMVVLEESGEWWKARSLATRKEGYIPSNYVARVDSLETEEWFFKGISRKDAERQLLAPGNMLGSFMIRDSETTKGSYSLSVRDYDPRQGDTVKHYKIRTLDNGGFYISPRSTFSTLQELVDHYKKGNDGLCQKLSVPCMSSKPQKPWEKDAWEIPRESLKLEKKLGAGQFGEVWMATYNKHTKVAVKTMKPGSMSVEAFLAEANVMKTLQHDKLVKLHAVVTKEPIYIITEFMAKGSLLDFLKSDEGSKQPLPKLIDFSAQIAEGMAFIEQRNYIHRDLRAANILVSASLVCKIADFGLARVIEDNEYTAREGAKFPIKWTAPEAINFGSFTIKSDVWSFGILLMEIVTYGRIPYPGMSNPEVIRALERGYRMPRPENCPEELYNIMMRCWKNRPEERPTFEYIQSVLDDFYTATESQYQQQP
Chain of Insulin-like growth factor 1 receptor (Homo sapiens) (P08069 31-736 limits assumed): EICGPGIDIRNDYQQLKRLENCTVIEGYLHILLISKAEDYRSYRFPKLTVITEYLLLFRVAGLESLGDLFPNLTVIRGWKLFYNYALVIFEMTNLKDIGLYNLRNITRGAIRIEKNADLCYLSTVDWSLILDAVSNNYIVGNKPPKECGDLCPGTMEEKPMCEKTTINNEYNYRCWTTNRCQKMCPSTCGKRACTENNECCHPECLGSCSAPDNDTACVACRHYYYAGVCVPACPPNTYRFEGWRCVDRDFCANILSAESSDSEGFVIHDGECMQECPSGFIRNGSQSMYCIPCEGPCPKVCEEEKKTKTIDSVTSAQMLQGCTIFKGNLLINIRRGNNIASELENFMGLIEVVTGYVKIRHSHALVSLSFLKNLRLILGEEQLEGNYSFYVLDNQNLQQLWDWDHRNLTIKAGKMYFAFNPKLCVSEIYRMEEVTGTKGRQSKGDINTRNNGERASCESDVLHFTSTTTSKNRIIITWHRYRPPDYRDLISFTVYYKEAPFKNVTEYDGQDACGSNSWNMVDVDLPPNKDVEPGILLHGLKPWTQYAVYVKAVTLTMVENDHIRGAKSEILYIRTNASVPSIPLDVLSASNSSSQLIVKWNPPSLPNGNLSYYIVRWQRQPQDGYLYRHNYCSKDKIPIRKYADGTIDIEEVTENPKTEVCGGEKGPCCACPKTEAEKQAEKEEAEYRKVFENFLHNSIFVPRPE
Chain of Insulin-like growth factor 1 receptor (Homo sapiens) (P08069 741-1367 limits assumed): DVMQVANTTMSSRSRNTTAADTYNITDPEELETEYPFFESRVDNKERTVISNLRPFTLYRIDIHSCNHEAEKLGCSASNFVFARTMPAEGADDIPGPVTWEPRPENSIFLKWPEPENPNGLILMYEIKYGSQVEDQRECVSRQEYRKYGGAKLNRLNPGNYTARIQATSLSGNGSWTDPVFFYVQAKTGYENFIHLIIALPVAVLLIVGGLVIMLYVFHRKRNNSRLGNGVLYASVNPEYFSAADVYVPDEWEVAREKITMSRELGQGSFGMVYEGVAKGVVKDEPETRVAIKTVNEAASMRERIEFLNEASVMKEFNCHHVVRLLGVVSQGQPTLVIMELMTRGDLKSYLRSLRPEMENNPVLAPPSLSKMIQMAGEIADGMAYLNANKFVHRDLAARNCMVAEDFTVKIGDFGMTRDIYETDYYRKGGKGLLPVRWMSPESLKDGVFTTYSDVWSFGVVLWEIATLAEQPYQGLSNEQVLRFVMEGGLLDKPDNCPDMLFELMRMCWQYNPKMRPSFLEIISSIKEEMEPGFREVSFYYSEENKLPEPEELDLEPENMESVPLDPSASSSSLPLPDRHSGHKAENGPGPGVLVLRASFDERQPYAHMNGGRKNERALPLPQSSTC

Consider `O=C1Nc2cc(Br)ccc2/C1=C1/Nc2ccccc2/C1=N\O`, for which the residual activity in [1] is 88%; in experiment [2] it was 68%; in experiment [3], 49%; in experiment [4], 6%; in experiment [5] it was 1%; in experiment [6], 1%. The residual activity in experiment [7] was found to be 2%; in [8], 112%; in [9], 127%; in experiment [10], 99%.

On to `CC(=O)O/N=C1\C(=C2\C(=O)Nc3cc(Br)ccc32)Nc2ccccc21`, for which the residual activity in experiment [1] amounted to 76%; in experiment [2], 93%; in [3], 74%; in [4] it was 22%; in experiment [5], 9%; in [6], 3%. Also, the residual activity was -1% in [7], 142% in [8], 110% in experiment [9] and 95% in experiment [10].

On to `Nc1cccc(-c2cc3c(Oc4cccc(O)c4)ncnc3[nH]2)c1`, for which the residual activity in experiment [2] is 86%; in [3], 45%; in [4], 4%; in experiment [5] it was 1%; in [6] it was -3%; in experiment [7], -1%. Moreover, the residual activity in experiment [8] turned out to be 99%; in experiment [9], 124%.

For `O=C1Nc2ccc(Br)cc2/C1=C\c1cc2c([nH]1)CCCC2`, the residual activity in experiment [1] came to 76%; in experiment [4] it was 59%; in [5], 52%; in [9], 128%; in [10], 102%.

For the compound `Nc1nc(Nc2ccc(S(N)(=O)=O)cc2)nn1C(=S)Nc1c(F)cccc1F`, the residual activity in experiment [1] was 21%; in experiment [4], 10%; in [5] it was 4%; in experiment [6] it was 13%; in experiment [7] it was 1%; in experiment [8], 109%. In addition, the residual activity stood at 98% in [9] and 77% in experiment [10].

Take `O=c1cc(-c2cccc3c2Sc2ccccc2S3)oc(N2CCOCC2)c1`: the residual activity was 104% in experiment [1]; 94% in experiment [2]; 98% in [3]; 96% in [4]; 82% in experiment [5]; 101% in experiment [6]. Also, the residual activity stood at 100% in experiment [7], 100% in experiment [8], 113% in experiment [9] and 100% in experiment [10].

Regarding `CC[n+]1c(/C=C/N(C)c2ccccc2)n(-c2ccccc2)c2ccc(-c3nc4ccccc4s3)cc21`, the residual activity was determined as 99% in experiment [2]; 59% in experiment [3]; 97% in [4]; 34% in [5]; 104% in experiment [6]; 95% in experiment [7]. The residual activity in experiment [8] was 126%; in experiment [9] it was 43%; in experiment [10], 96%.

On to `CN(C)CCCn1cc(C2=C(c3c[nH]c4ccccc34)C(=O)NC2=O)c2ccccc21`, for which the residual activity in experiment [1] came to 35%; in [2] it was 43%; in [3], 12%; in experiment [4], 74%; in [5] it was 54%; in [6], 113%. Also, the residual activity is 84% in experiment [7], 127% in experiment [8] and 16% in experiment [10].

As for `N#Cc1cnc2cnc(NCc3cccnc3)cc2c1Nc1ccc(F)c(Cl)c1`, the residual activity stood at 102% in experiment [2]; 67% in [3]; 17% in experiment [4]; 12% in experiment [5]; 91% in experiment [7]; 97% in [8]. Besides, in [10], the residual activity was found to be 94%.

Regarding `COc1cc2ncnc(Nc3ccc(O)c(Br)c3)c2cc1OC`, the residual activity amounted to 92% in [1]; 65% in experiment [2]; 24% in experiment [3]; 32% in experiment [4]; 4% in experiment [5]; 29% in experiment [6]. Besides, the residual activity in experiment [7] was found to be 7%; in experiment [8], 71%; in experiment [9], 73%; in experiment [10] it was 95%.

Consider `CC(=O)c1ccc(N2CCOCC2)cc1O`, for which the residual activity was 98% in experiment [1]; 78% in experiment [2]; 39% in experiment [3]; 84% in experiment [4]; 74% in experiment [5]; 97% in experiment [6]. The values for the residual activity in experiment [7], in experiment [8] and in [10] were 107%, 148% and 106%, respectively.

For `c1ccc(-c2n[nH]c3c2oc2ccccc23)cc1`, the residual activity in [1] came out at 61%; in [2], 90%; in experiment [3], 48%; in [4] it was 71%; in experiment [5], 51%; in [6] it was 98%. Further, the residual activity in experiment [7] amounted to 81%; in [9], 139%; in experiment [10] it was 117%.

With `NC(=O)c1ccc2[nH]c(-c3ccc(Oc4ccc(Cl)cc4)cc3)nc2c1`, the residual activity came to 98% in experiment [1]; 89% in experiment [2]; 96% in experiment [3]; 72% in experiment [4]; 60% in experiment [5]; 96% in experiment [6]. In addition, the residual activity in experiment [7] is 89%; in experiment [8], 140%; in [9], 98%; in experiment [10], 100%.

`Cc1nc(-c2ccccc2)c(-c2ccncc2)o1`: the residual activity in experiment [1] was 103%; in experiment [2] it was 94%; in experiment [3], 35%; in experiment [4], 24%; in experiment [5], 20%; in experiment [6] it was 96%. Moreover, the residual activity in experiment [7] was 91%; in experiment [8], 94%; in experiment [9], 128%; in experiment [10], 112%.

Take `COc1cc2ncnc(Nc3ccc(Oc4ccccc4)cc3)c2cc1OC`: the residual activity in experiment [1] stood at 105%; in experiment [4], 4%; in experiment [5], 5%; in experiment [6], 20%; in experiment [7] it was 3%; in experiment [8], 117%. Moreover, the residual activity was determined as 112% in experiment [9] and 104% in [10].

Regarding `COc1cc2ncnc(Nc3ccc(NC(=O)c4ccccc4)cc3)c2cc1OC`, the residual activity in [1] turned out to be 90%; in experiment [2], 92%; in [3] it was 59%; in [4] it was 69%; in experiment [5] it was 20%; in [6], 100%. Moreover, the residual activity came out at 60% in [7], 135% in experiment [9] and 103% in experiment [10].

Consider `O=C(O)c1ccc2c3c1cccc3c(=O)n1c3ccccc3nc21`, for which the residual activity in [1] worked out at 48%; in experiment [2], 91%; in experiment [3], 92%; in [4], 102%; in experiment [5] it was 81%; in [6] it was 104%. Further, the residual activity in experiment [7] was 95%; in [8] it was 68%; in [9], 74%; in experiment [10], 95%.

As for `C[C@@H](N)[C@H]1CC[C@H](C(=O)Nc2ccncc2)CC1`, the residual activity in experiment [1] amounted to 95%; in experiment [2], 109%; in experiment [3], 97%; in [5], 94%; in experiment [6], 91%; in [7] it was 97%. Moreover, the residual activity in experiment [8] came to 111%; in experiment [9], 109%; in experiment [10] it was 76%.
